Most compounds without a hit are left out; they make up all but 8.9% or so of the library.
SW480 rerep – inducers of DNA re-replication in SW480 colon cancer cells | SW480 DNA re-replication, Hoechst DNA content imaging, 48 h | Potency, µM (top dose mostly 46.1 µM), without a hit: at the top dose re-replication activation, hits mostly activators | actives 1.8% (n = 340,000) | AID 624297; also: potency is read from the fitted curve at half-maximal effect; % of control where 0% means no effect; nearly all actives have a fitted effect of over 55% in size
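Cells (250 per well) received 23 nL compound or DMSO by pin tool and were kept 48 hr at 37 C, 5% CO2. Nuclei were then stained with Hoechst for 40 min and scanned for DNA content.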
MCF10A rerep – DNA re-replication induction in MCF 10a cells. MCF 10A DNA re-replication, Hoechst nuclear intensity, 48 h. Potency, µM (series often up to 46.1 µM), for the others: at the highest dose activity, positive = re-replication, actives largely listed as activators. actives 2.9% (n = 350,000). AID 624296; also: potency is read from the fitted curve at half-maximal effect; % of control where 0% means no effect; nearly all actives have a fitted effect of over 50% in size
KB-V1 cytotox – KB-V1 MDR subline cytotoxicity; KB-V1 MDR cells viability, CellTiter-Glo, 72 h; Potency, µM (doses to about 46.1 µM), hits mostly cytotoxic; actives 3.4% (n = 400,000); AID 1347076; also: potency is read from the fitted curve at half-maximal effect; % is scaled to controls: 0 for no effect and ±100 for the full control effect; nearly all actives have a fitted effect of over 60% in size
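Cytotoxicity via CellTiter-Glo luminescence after 72 h compound exposure at 37 degrees C. Cells: drug-selected KB-V1 line, DMEM phenol-red free plus 10% FBS. Compounds tested at multiple concentrations; normalized data fitted to concentration-effect curves.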
D3 antag – antagonists of human D3 dopamine receptor. P35462. D3R cells, DiscoveRx beta-arrestin luminescence, antagonist mode; active compounds read low. max response, negative = inhibition, %. actives 2.5% (n = 360,000). AID 652054; in the data active = max response below about -50%; inconclusive = no clear call, values can overlap the other calls; also: % is scaled to controls: 0 for no effect and ±100 for the full control effect
Target sequence (P35462 whole entry, looked up): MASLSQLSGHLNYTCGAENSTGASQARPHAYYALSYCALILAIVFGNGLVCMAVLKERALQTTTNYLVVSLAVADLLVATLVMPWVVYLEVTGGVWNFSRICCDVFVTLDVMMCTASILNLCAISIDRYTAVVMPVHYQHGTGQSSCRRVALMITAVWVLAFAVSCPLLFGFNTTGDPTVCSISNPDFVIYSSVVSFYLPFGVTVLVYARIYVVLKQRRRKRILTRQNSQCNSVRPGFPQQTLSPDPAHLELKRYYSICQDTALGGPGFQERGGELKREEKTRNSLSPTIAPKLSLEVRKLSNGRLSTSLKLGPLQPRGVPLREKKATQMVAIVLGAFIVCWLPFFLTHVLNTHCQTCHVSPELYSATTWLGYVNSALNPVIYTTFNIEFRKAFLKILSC
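Cells expressing the human receptor were seeded at 1500 cells/well, incubated overnight at 37 degrees C in 5% CO2, then exposed to library compounds with dopamine controls for 90 minutes at 37 degrees C before luminescent detection.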
KB-3-1 cytotox – KB-3-1 parental cell cytotoxicity | Potency, µM (top dose mostly 46.1 µM), usual class: cytotoxic | AID 1347075 | KB-3-1 viability, CellTiter-Glo ATP luminescence, 72 h | actives 1.4% (n = 400,000); also: potency is read from the fitted curve at half-maximal effect; % is scaled to controls: 0 for no effect and ±100 for the full control effect; nearly all actives have a fitted effect of over 60% in size
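Using CellTiter-Glo luminescence, growth of non-resistant KB-3-1 adenocarcinoma cells is assessed 72 h after pin-tool compound addition at 37 °C. Normalized responses across the concentration series yield fitted curves.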
DRD3 agonist – D3 dopamine receptor (human) agonism | actives 0.58% (n = 410,000) | D3R DiscoveRx beta-arrestin cells, luminescence, 90 min | AID 652048 | max activation, %; in the data active = max activation above about 30%; also: 0% is about no effect
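Cells at 1500/well, incubated overnight, then treated with pinned compounds (dopamine as control) for 90 min at 37 degrees C. DiscoveRx reagent added for 30 - 60 minutes at room temperature; luminescence read.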
The depositor's hits bear a star; [ ] = dose if it differs, or a comment. Unless noted, calls follow the shape of the dose curve; as a rule, active = well fitted curve in the direction sought with a large enough effect; inconclusive = small, poorly fitted or top-dose-only effect, or another doubt; inactive = no such curve, though single readings can be large; an effect the other way counts as inactive or inconclusive.

How did Cn1c(=O)cc(SCC(=O)NCCCN2CCN(c3ccc(F)cc3)CC2)c2ccccc21 do in these assays?
SW480 rerep: -2%; MCF10A rerep: 10%; KB-V1 cytotox: inactive; D3 antag: -69*; KB-3-1 cytotox: inactive; DRD3 agonist: -7

How did CC(C)(C)NC(=O)N1CCC(C(=O)O)CC1 do in these assays?
KB-V1 cytotox: inactive; KB-3-1 cytotox: inactive; DRD3 agonist: 6

What do the screens show for `c1cnc2ncc3sccc3c2c1`?
SW480 rerep: 16µM*; MCF10A rerep: -7%; KB-V1 cytotox: inactive; D3 antag: 6; KB-3-1 cytotox: inactive; DRD3 agonist: 6

What do the screens show for `Cc1cc(C)cc(-n2ccnc2SCC(=O)Nc2ccc(C)cc2C)c1`?
KB-V1 cytotox: inactive; KB-3-1 cytotox: inactive; DRD3 agonist: -15

How did C#CCOCCOCCOCCNc1nc(N2CCN(C(=O)CCCCCCCCCCNC(=O)[C@H](CCCCN)n3cc(C[C@@H](C)CC)nn3)CC2)nc(N2CCN(C(=O)CCCCCCCCCCNC(=O)[C@H](CCCCN)n3cc(C[C@@H](C)CC)nn3)CC2)n1 do in these assays?
SW480 rerep: -8%[9.22 µM]; MCF10A rerep: 18µM*; KB-V1 cytotox: inconclusive; D3 antag: -51*; KB-3-1 cytotox: inconclusive; DRD3 agonist: -18

Results for CCCN1CCN(CCNC(=O)Nc2cc(C)ccc2OC)CC1 ?
KB-V1 cytotox: inactive; KB-3-1 cytotox: inactive; DRD3 agonist: -5

What do the screens show for `COc1ccc(S(=O)(=O)c2cn(C)c3ccc(C)cc3c2=O)cc1`?
KB-V1 cytotox: inactive; KB-3-1 cytotox: inactive; DRD3 agonist: 3

Results for COc1ccc(-c2cc(C(=O)N3CCCc4ccccc43)no2)cc1 ?
SW480 rerep: -3%; MCF10A rerep: 27%; KB-V1 cytotox: 15µM*; D3 antag: 20; KB-3-1 cytotox: inactive; DRD3 agonist: 5

Results for CC(C)CC1Nc2ncnc(N3CCN(c4ccccc4)CC3)c2N(Cc2ccc(Br)cc2)C1=O (stereo unspecified) ?
SW480 rerep: -3%; MCF10A rerep: 7%; KB-V1 cytotox: inactive; D3 antag: 0; KB-3-1 cytotox: inconclusive; DRD3 agonist: 0

Results for COc1cc(/C=N/NC(=S)NC2CC3CC2C2C=CCC32)ccc1O (stereo unspecified) ?
SW480 rerep: inconclusive; MCF10A rerep: -4%; KB-V1 cytotox: inconclusive; D3 antag: 9; KB-3-1 cytotox: inconclusive; DRD3 agonist: 2

What do the screens show for `Cc1cnccn1`?
KB-V1 cytotox: inactive; KB-3-1 cytotox: inactive

What do the screens show for `Cc1ccc(S(=O)(=O)Nc2cc(Cl)c(O)c3ncccc23)cc1`?
SW480 rerep: 5.2µM*; MCF10A rerep: inconclusive; KB-V1 cytotox: inconclusive; D3 antag: -12; KB-3-1 cytotox: inconclusive; DRD3 agonist: 1

How did COc1cccc(C=Nc2cc(C(C)C)c(O)cc2C)c1O do in these assays?
SW480 rerep: inconclusive; MCF10A rerep: inconclusive; KB-V1 cytotox: inconclusive; D3 antag: 0; KB-3-1 cytotox: inactive; DRD3 agonist: -13

Results for Cc1ccc(Cl)cc1NC(=O)c1cc2ccccc2cc1O ?
SW480 rerep: inconclusive; MCF10A rerep: 7.3µM*; KB-V1 cytotox: inconclusive; D3 antag: 27; KB-3-1 cytotox: 9.2µM*; DRD3 agonist: 36*

Results for Fc1ccc(-c2cc3nc4c(c(N5CCOCC5)n3n2)CCCC4)cc1 ?
SW480 rerep: 1%; MCF10A rerep: 11%; KB-V1 cytotox: inconclusive; D3 antag: 46; KB-3-1 cytotox: inactive; DRD3 agonist: 47*

Results for COc1cc(-c2cc3nc(NCCc4ccncc4)ccn3n2)cc(OC)c1OC ?
KB-V1 cytotox: inactive; D3 antag: 62; KB-3-1 cytotox: inactive; DRD3 agonist: 2

Results for Cc1cc(C)cc(-n2c(N)c(C(=O)Nc3c(C)n(C)n(-c4ccccc4)c3=O)c3nc4ccccc4nc32)c1 ?
SW480 rerep: 0%; MCF10A rerep: inconclusive; KB-V1 cytotox: inconclusive; D3 antag: 7; KB-3-1 cytotox: inactive; DRD3 agonist: 7

What do the screens show for `O=S(=O)(NC1CC1)c1ccc(S(=O)(=O)N2CCCC(c3nc(-c4cccnc4)no3)C2)cc1` (stereo unspecified)?
SW480 rerep: 5%; MCF10A rerep: 19%; KB-V1 cytotox: 8.2µM*; D3 antag: 7; KB-3-1 cytotox: inactive; DRD3 agonist: 7

How did CNc1cc([N+](=O)[O-])ccc1N/C=C/C(=O)c1ccc2c(c1)OCO2 do in these assays?
SW480 rerep: inconclusive; MCF10A rerep: 9%; KB-V1 cytotox: inactive; D3 antag: -50*; KB-3-1 cytotox: inactive; DRD3 agonist: -23

How did N#Cc1nc(-c2ccco2)oc1N1CCc2ccccc2C1 do in these assays?
SW480 rerep: 10%; MCF10A rerep: inconclusive; KB-V1 cytotox: 8.2µM*; D3 antag: -15; KB-3-1 cytotox: inactive; DRD3 agonist: -24

What do the screens show for `CC(=O)N1CCc2cc(CNS(=O)(=O)c3ccc(Cl)s3)ccc21`?
DRD3 agonist: 2

What do the screens show for `Cc1cccc(Cn2cc3c(=O)n(CC(=O)Nc4cccc(C)c4C)nc-3c3cc(F)ccc32)c1`?
KB-V1 cytotox: inactive; KB-3-1 cytotox: inactive; DRD3 agonist: 5

How did COCOCCn1cc(CN2CCS(=O)(=O)N(Cc3ccc(-c4ccc(Cl)c(Cl)c4)cc3)C(C)C2=O)nn1 (stereo unspecified) do in these assays?
KB-V1 cytotox: inconclusive; D3 antag: inconclusive; KB-3-1 cytotox: 15µM*; DRD3 agonist: 3

How did CN(Cc1ccccc1F)C(=O)c1ccc(Oc2ccccc2)cc1 do in these assays?
SW480 rerep: -13%; MCF10A rerep: 2%; KB-V1 cytotox: inactive; D3 antag: -7; KB-3-1 cytotox: inactive; DRD3 agonist: 0

How did CC(O)(c1cccc(F)c1)c1nc(-c2ccoc2)cs1 (stereo unspecified) do in these assays?
KB-V1 cytotox: inactive; D3 antag: 2; KB-3-1 cytotox: inactive; DRD3 agonist: -2

Results for Cc1ccc(-c2cc3nc(-c4ccccc4)cc(N)n3n2)cc1 ?
SW480 rerep: 1%; MCF10A rerep: 0%; KB-V1 cytotox: inactive; D3 antag: 3; KB-3-1 cytotox: inactive; DRD3 agonist: 2

What do the screens show for `CCNC(=S)NS(=O)(=O)c1ccccc1`?
SW480 rerep: -10%; MCF10A rerep: -4%; KB-V1 cytotox: inactive; D3 antag: -58*; KB-3-1 cytotox: inactive; DRD3 agonist: 1
